Experimental findings from article PMC4336329 (PLoS ONE, 2015) are described below.

The whole screen tested about 310,000 compounds, of which about 14,000 (4.5%) showed an effect of 50% or more. Effects have a minus sign here. The sample holds strong results, similar compounds and a random draw of the others, so the mix is not that of the screen.
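Also: peak tail current of the secondary pulse compared with the same well before compound.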

Chain of human ether-à-go-go-related gene (hERG) potassium channel (Q12809 whole entry, looked up): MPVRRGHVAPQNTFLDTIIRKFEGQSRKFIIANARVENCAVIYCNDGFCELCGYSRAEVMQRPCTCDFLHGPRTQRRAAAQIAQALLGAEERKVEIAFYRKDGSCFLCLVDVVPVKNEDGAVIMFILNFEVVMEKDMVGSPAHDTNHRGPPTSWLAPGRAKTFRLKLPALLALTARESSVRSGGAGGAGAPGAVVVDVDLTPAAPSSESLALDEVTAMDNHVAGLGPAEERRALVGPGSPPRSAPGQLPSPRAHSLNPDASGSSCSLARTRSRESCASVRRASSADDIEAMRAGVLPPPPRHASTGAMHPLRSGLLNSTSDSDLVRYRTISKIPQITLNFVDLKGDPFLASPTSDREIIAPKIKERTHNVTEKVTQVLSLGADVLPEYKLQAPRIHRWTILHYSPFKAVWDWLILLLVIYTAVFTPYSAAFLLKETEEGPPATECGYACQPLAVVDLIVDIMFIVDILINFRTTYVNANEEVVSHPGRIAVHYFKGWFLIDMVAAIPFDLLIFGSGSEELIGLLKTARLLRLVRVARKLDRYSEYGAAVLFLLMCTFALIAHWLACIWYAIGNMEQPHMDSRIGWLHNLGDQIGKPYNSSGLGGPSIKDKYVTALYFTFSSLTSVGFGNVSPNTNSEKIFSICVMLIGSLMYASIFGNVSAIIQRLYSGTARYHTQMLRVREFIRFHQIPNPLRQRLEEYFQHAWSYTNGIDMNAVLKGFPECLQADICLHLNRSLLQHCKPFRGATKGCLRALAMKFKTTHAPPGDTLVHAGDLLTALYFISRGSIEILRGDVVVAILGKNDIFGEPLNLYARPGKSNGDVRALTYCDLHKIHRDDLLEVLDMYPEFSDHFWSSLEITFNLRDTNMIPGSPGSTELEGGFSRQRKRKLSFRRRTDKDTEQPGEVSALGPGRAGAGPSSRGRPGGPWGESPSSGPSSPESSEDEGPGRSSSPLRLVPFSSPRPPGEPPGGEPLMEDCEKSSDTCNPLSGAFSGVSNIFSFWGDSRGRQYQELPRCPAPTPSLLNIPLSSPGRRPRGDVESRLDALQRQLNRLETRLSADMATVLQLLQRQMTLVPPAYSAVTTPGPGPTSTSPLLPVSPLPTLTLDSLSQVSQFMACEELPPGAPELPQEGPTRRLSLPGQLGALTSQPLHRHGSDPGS

The experiment has as its target human ether-à-go-go-related gene (hERG) potassium channel (human, UniProt Q12809). The experiment in a line: primary screen, population patch clamp on CHO cells stably expressing hERG; higher = less effect of the substance.
In the case of `NC1=NC(=O)/C(=C\c2ccco2)S1`, the “hERG current change (%, negative = inhibition) at 10uM” value is listed as 19.2%.
Then `CCc1cccc(CC)c1NC(=O)CN1CCN(c2ccccc2)CC1.Cl`, with -15.7%; and `CN(Cc1ccccc1F)c1nc(-c2cccnc2)nc2ccccc12`, with 3.92%; and `Cc1cc(-n2c(C)cc(C(=O)CSc3nnnn3-c3ccc(Cl)cc3)c2C)no1`, with -3.04%.
For the compound `CCN1CCN(C(=O)Cc2ccccc2OC)CC1`, the “hERG current change (%, negative = inhibition) at 10uM” value is 13.3%.
Then `COc1ccc(C(NC(N)=O)c2ccccc2)cc1` (stereo not drawn), with 10.3%.
For `COc1ccc(-c2nc3n(c(=O)c2C#N)CCCS3)cc1`, the “hERG current change (%, negative = inhibition) at 10uM” value is recorded as -4.57%.
As to `O=S(=O)(c1ccccc1)N1CCN=C1SCc1ccc(Cl)c(Cl)c1`, the “hERG current change (%, negative = inhibition) at 10uM” value was -2.01%.
Then `Cc1ccc(C(c2nnnn2CC2CCCO2)N2CCN(C)CC2)cc1.Cl` (stereo not drawn), with -7.48%.
Then `CCO.Cc1nn(-c2ccccn2)c2c1C(c1ccsc1)C1=C(CCCC1=O)N2` (stereo not drawn), with -16.1%; and `Cc1ccc2nc3c(nc2c1C)C(O)=C3O`, with 6.68%; and `COc1cccc2c1-c1c(C(=O)O)cccc1C2=O`, with 15.7%.
In the case of `CN(C)S(=O)(=O)NCC1CCCN(Cc2cc3ccccc3s2)C1` (stereo not drawn), the “hERG current change (%, negative = inhibition) at 10uM” value is -6.37%.
Then `CCCCNC(=O)N1CCN(c2ccccc2OCC)CC1`, with -0.115%.
Then `O=C(CSCc1cccc(F)c1)N1CCN(c2ccccc2)CC1`, with -19.2%; and `COc1ccc(N(CC(O)Cn2cnc3ccccc32)S(=O)(=O)c2ccc(C)cc2)cc1` (stereo not drawn), with -58%; and `CCC1CCCCN1C(=O)CSc1nnc(CNC(=O)c2c(F)cccc2Cl)o1` (stereo not drawn), with 10.7%.
Then `CCN(CC(=O)NCc1ccc(Cl)cc1)C(=O)CCOc1ccccc1C`, with -71%.
For `Cc1noc(C)c1COc1cccc(C(=O)OCC(=O)N2CC(=O)Nc3ccccc32)c1`, the “hERG current change (%, negative = inhibition) at 10uM” value is -0.541%.
Then `CCc1cccc(CC)c1NC(=O)COC(=O)Cc1ccsc1`, with 21.2%.
Then `O=C(Nc1oc2ccccc2c(=O)c1-c1ccc(Br)cc1)c1ccco1`, with -52.5%; and `Cn1cnnc1Sc1cc(N2CCN(S(=O)(=O)c3ccc(Cl)c(Cl)c3)CC2)ccc1[N+](=O)[O-]`, with -10.6%; and `Cc1cc(C)cc(N(C(=O)c2snc(C(N)=O)c2N)C(C(=O)NCC2CCCO2)c2cccs2)c1` (stereo not drawn), with -18.7%.
In the case of `CCN1/C(=C/C=C/c2oc3ccc(-c4ccccc4)cc3[n+]2CC)Oc2ccc(-c3ccccc3)cc21.CCOS(=O)(=O)[O-]`, the “hERG current change (%, negative = inhibition) at 10uM” value is -2.14%.
Then `CCc1nnc(NC(=O)CN2CCN(Cc3ccc(F)cc3)CC2)s1`, with -13.6%.
Then `Cn1c(SCC(=O)Nc2ccc(Br)cc2F)nnc1-c1ccco1`, with -26.7%; and `CCOC(=O)Cc1nn(C(C)C)c(=O)c2ccccc12`, with 26.6%; and `CCCCN1C(Nc2ccccc2)=NC[C@@H]1C`, with 14.4%.
On to `COc1ccc(C(=O)N2CCN(c3ncccn3)CC2)cc1[N+](=O)[O-]`, for which the “hERG current change (%, negative = inhibition) at 10uM” value is recorded as -2.35%.
Regarding `COc1ccc(S(=O)(=O)N2CCCOC2CNC(=O)C(=O)NCCc2ccco2)cc1` (stereo not drawn), the “hERG current change (%, negative = inhibition) at 10uM” value is recorded as 4.42%.
On to `CCOc1ccc(NC(=O)CN2CCN(CC(=O)Nc3ccc(F)c(F)c3)CC2)cc1`, for which the “hERG current change (%, negative = inhibition) at 10uM” value is recorded as -78.3%.
Then `COc1ccc(-c2ccc(=O)n(Cc3ccccc3)n2)cc1`, with -5.74%; and `COc1ccc2c3n(nc2c1)CCN=C3c1ccc(C)cc1`, with -14.3%; and `O=C(Nc1ccc(Cl)cc1)N1CCN(Cc2ccc3c(c2)OCO3)CC1`, with -27.6%.
Then `CC(=O)N1N=C(c2ccc(C)cc2)OC1c1ccc(Br)cc1` (stereo not drawn), with 27.8%.
Then `COc1cc(OC)cc(C(=O)N2CCC(n3c(C)nc4cc(F)ccc43)CC2)c1`, with -59%.
As to `CCN(CC)CCn1c(=N)n(CC(O)COc2ccccc2)c2ccccc21.Cl` (stereo not drawn), the “hERG current change (%, negative = inhibition) at 10uM” value is reported as -52.1%.
For the compound `Cc1ccc(Nc2cc(C)nc3nc(C)nn23)c(C)c1`, the “hERG current change (%, negative = inhibition) at 10uM” value came to 9.08%.
Then `CCOC(=O)c1[nH]c2ccc(OC)cc2c1NC(=O)CCN1CCC(C)CC1`, with -22.8%.
As to `CSc1snnc1-c1ccccc1`, the “hERG current change (%, negative = inhibition) at 10uM” value was found to be 25.6%.
As for `O=C(C1CCCN(S(=O)(=O)c2ccccc2)C1)N1CCCCCC1` (stereo not drawn), the “hERG current change (%, negative = inhibition) at 10uM” value was -2.74%.
Then `O=C(COc1ccc(Br)cc1)N1CCN(Cc2c[nH]c3ccccc23)CC1.O=C(O)C(=O)O`, with -57.9%.
Then `O=C(CNC(=O)C1COc2ccccc2O1)N/N=C\c1ccc(Cl)cc1` (stereo not drawn), with -69.4%.
`Cc1ccc2sc(NNC(=O)c3cc(-c4cccs4)nc4ccccc34)nc2c1C`: the “hERG current change (%, negative = inhibition) at 10uM” value was 16.3%.
Then `O=C(Nc1nc2ccccc2n1CCN1CCCCC1)c1ccco1`, with -54.8%; and `CCCN1CCN(C(=O)c2ccc(-c3ccc([N+](=O)[O-])cc3)o2)CC1`, with -78.1%.
Then `CCOC(=O)c1oc2ccccc2c1COC(=O)CNC(=O)c1cccc(C)c1`, with 3.66%; and `CCOC(=O)C1(Cc2cccc(OC)c2)CCN(Cc2ccon2)CC1`, with 1.68%.
